CYP2C19 act: increases human CYP2C19 enzyme activity; P33261; recombinant CYP2C19, luciferin-H EGE luminescence; hits give high values; 0 = fully inhibited enzyme, 1 = untreated enzyme; activation factor at 5 µM; 96,000 tested, under 10 active; AID 1025;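 active = activation factor of at least 2 at 5 µM in the primary screen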;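 also: 0 = wells with 2.5 mM tranylcypromine and 1 = vehicle-only wells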
sEH act: activators of human soluble epoxide hydrolase. P34913. purified human sEH enzymatic activity, activator screen. activation, % at 2 µM. 0.04% of 91,000 active. AID 717; in the data active = activation above about 37%
Target sequence (P34913 whole entry, looked up): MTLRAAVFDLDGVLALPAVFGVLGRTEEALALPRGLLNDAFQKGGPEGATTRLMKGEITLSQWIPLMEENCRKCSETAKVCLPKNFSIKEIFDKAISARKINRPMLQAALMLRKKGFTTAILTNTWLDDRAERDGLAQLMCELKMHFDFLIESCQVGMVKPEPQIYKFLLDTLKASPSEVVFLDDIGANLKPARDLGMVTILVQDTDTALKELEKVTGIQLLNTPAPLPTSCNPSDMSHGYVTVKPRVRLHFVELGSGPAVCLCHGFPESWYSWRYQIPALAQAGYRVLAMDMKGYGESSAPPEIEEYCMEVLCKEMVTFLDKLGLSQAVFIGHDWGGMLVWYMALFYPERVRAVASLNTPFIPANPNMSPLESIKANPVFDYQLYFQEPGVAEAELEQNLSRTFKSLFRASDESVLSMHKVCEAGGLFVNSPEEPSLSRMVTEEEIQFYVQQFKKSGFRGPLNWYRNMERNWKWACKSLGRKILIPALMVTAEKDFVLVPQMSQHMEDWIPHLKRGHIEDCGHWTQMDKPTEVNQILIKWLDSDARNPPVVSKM
CYP2C9 inh: inhibitors of human CYP2C9; P11712; CYP2C9 Supersomes, luciferin-H conversion, luminescence; inhibition, % at 5 µM; 20% of 96,000 active; AID 777;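 active = blocking of liver enzyme CYP2C9 beyond about 50% at 5 µM, limit read from the data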
CYP2C19 inhib: inhibitors of human CYP2C19; P33261; CYP2C19 Supersomes, luciferin-H EGE luminescence, 30 min; inhibition, % at 5 µM; 21% of 96,000 active;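 active = CYP2C19 inhibition above a set limit at 5 µM in the primary screen, cut at about 50% in these data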;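 also: plate controls were negative control wells for no effect and 2.5 mM tranylcypromine positive control for full effect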
sEH inhibitor: blocks human soluble epoxide hydrolase activity; AID 707; 0.34% of 91,000 active; P34913; recombinant human sEH enzymatic activity assay; inhibition, % at 2 µM; in the data active = inhibition above about 80%
CYP2C9 activ: activators of human CYP2C9. P11712. AID 1024. recombinant CYP2C9, luciferin-H conversion, luminescence; hits give high values; factor 1 = untreated enzyme, 0 = blocked. 1.4% of 96,000 active. activation factor at 5 µM;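 active = activation factor of 2 or more for CYP2C9 at a 5 µM dose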;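 also: 0 = sulfaphenazole-blocked wells and 1 = vehicle-only wells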
Numbers without * were called inactive; nt = no result shown. An excerpt weighted towards active compounds, which were near 27% of everything screened.

SMILES	CYP2C19 act	sEH act	CYP2C9 inh	CYP2C19 inhib	sEH inhibitor	CYP2C9 activ
O=c1c2ccccc2nc(-c2ccccc2)n1Cc1ccc(Cl)cc1	0.2	15	82*	77*	-12	0.2
Cc1cccc(OCc2nnc(SCc3nc4ccccc4c(=O)[nH]3)o2)c1	0.5	5	48	54*	-7	0.5
c1ccc(-c2csc(-n3cnnn3)n2)cc1	0.4	2	12	62*	-2	0.9
COC(=O)c1ccc(-c2nc(O)c3cnccn23)cc1	0.5	28	49	51*	-26	0.5
COc1ccccc1NC(=O)CNC(=O)c1ccccc1	0.3	-16	23	66*	18	0.8
CCC(=O)N1CCc2cc(OC)c(OC)cc2C1COc1ccc(C(=O)OC)cc1 (configuration not stated)	0.4	15	33	60*	-16	0.7
Cc1nnc(NC(=O)CSc2nc(C(C)C)nc3sc(C)c(C)c23)s1	0.8	-30	31	22	30	0.7
C=CCn1c(SCc2ccc(Cl)cc2)nc2c1c(=O)[nH]c(=O)n2C	0.5	-7	33	45	8	0.7
CNS(=O)(=O)c1cccc2cccnc12	1	-6	-42	2	10	1.4
Cc1cc(C)nc(SCCC(=O)N(C)C)n1	1	12	-10	-4	-11	1.1
CCCCSc1nnc2c(n1)OC(C(=O)c1ccccc1)Nc1ccccc1-2 (configuration not stated)	0.5	-13	87*	49	14	0.1
CC(=O)N(C)C1(c2nnnn2CCOC(=O)Nc2ccc(Cl)cc2)CCCCC1	0.1	-11	48	93*	11	0.5
COc1cc(NC(=O)c2ccc(Br)o2)ccc1NC(=O)c1ccccc1Cl	0	0	77*	98*	4	0.2
Cc1sc(NC(=O)c2ccccc2)c(C(=O)N2CCN(C)CC2)c1C	1	9	-3	-1	-9	1
CCNC(=O)Nc1cc2nc(C)n(Cc3ccc(Br)cc3)c2nc1C	0.2	-4	30	80*	5	0.7
Cc1ccccc1Cn1cnc2c(cnn2C(C)(C)C)c1=O	0.3	-12	27	68*	12	0.7
Cc1nn(-c2ccccc2)c2nc(-c3ccncc3)cc(C(=O)NCc3ccco3)c12	0.1	-2	94*	91*	5	0.1
CCOC(=O)C(C(=O)OCC)C1CCS(=O)(=O)C1 (configuration not stated)	nt	25	nt	nt	-27	nt
O=C(CN1C(=O)C2C3C=CC(C3)C2C1=O)Nc1ccc2nccnc2c1 (configuration not stated)	1	-5	11	1	2	0.9
COc1ccc(N(CC(=O)NCc2ccc3c(c2)OCO3)S(C)(=O)=O)cc1OC	0.8	-4	13	19	2	0.9
Cc1ccsc1C(=O)Nc1ccccc1N1CCOCC1	0.9	12	-11	7	-9	1.1
COc1cc(C2c3sc(=O)[nH]c3SC3C4CCC(C4)C23)ccc1O (configuration not stated)	0.5	-29	53*	51*	30	0.5
Cn1cc(Cl)c(C(=O)Nc2cccc(Cl)c2Cl)n1	0.5	-2	16	49	1	0.8
CCc1nc(SCC(=O)NCc2ccccc2)c2c(=O)n(C)c(=O)n(C)c2n1	1.2	-10	11	-17	9	0.9
O=c1cc2c(nn1Cc1ccc(Cl)cc1Cl)-c1ccccc1CC2	0.5	-5	67*	51*	5	0.3
SMILES	CYP2C19 act	sEH act	CYP2C9 inh	CYP2C19 inhib	sEH inhibitor	CYP2C9 activ
O=C(Nc1ccccc1C(=O)N1CCOCC1)C1COc2ccccc2O1 (configuration not stated)	0.8	5	-3	15	-2	1
CCc1ccc(N(CC(=O)O)S(=O)(=O)c2c(C)noc2C)cc1	1	nt	25	-2	nt	0.7
COc1ccc(-n2c(C)cc(C(=O)Cn3c(NCCO)nc4ccccc43)c2C)cc1	0.4	4	63*	65*	-3	0.4
CCOC(=O)CNC(=O)c1ccc2[nH]c3c(c2c1)CCCC3	0.8	-9	34	24	8	0.7
Cc1ccc2c(c1)c1c(n2CC(O)Cn2ccnc2C)C(=O)CCC1 (configuration not stated)	nt	2	nt	nt	0	nt
Cc1ccc(NC(=O)COC(=O)CCC(=O)c2cccs2)cc1S(=O)(=O)N1CCOCC1	0.7	-12	53*	32	10	0.5
Cc1cc(C(=O)CSc2nnnn2-c2ccc(Cl)cc2)c(C)n1CC1CCCO1 (configuration not stated)	0.4	-15	12	64*	13	0.9
CC1=C(C(N)=O)C(c2ccccc2F)NC(=O)N1 (configuration not stated)	1	4	53*	-4	-6	0.5
c1ccc(OCCOCCSc2ncccn2)cc1	0.5	-1	5	46	2	0.9
CC1=C(C#N)C(=O)OC(C)(C)C1	1.1	nt	-18	-14	nt	1.2
O=C(NC1CC1)c1ccc(S(=O)(=O)NC2CCCCCC2)cc1	0.5	-3	35	54*	5	0.7
Cc1nc2ccccc2n1CC(O)Cn1c2ccccc2c2ccccc21 (configuration not stated)	0.2	-1	78*	75*	1	0.2
CSc1nnc(Cn2c(=O)sc3ccccc32)n1CCc1ccccc1	0.6	-10	45	39	8	0.6
CCOc1ccc(S(=O)(=O)NC(C)(C)C)cc1-c1nc2c(C(C)(C)C)nn(C)c2c(=O)[nH]1	0.8	15	66*	22	-15	0.3
Cc1csc(NC(=O)CSc2nnc3c4ccccc4nc(C(C)(C)C)n23)n1	0.9	8	21	11	-4	0.8
O=c1[nH]c2ccccc2n1Cc1ccc(Cl)cc1	0.3	19	24	73*	-19	0.8
CCOC(=O)C1CCCN(C(=O)c2ccc(CS(=O)(=O)c3ccc(C)cc3)o2)C1 (configuration not stated)	0.9	-2	83*	11	4	0.2
O=C(CSc1nnnn1-c1ccccc1)N1CCN(C(=O)c2ccco2)CC1	0.5	8	65*	45	-8	0.4
CCc1nnc(NC(=O)CSc2nnc(C)n2Cc2ccccc2)s1	nt	-5	nt	nt	5	nt
CCn1c(=O)n(CC(=O)Nc2cc(OC)c(OC)c(OC)c2)c(=O)c2ccccc21	0.8	9	18	19	-6	0.8

Compound activity deposited in PubChem BioAssay by several laboratories.
